VDR inhibitor: blocks the human vitamin D receptor; Potency, µM, inactives show max response, negative = inhibition, most hits filed as inhibitors; hit rate 0.93% among 400,000; P11473; VDR-SRC2-3 peptide fluorescence polarization, 2 h; also: potency is read from the fitted curve at half-maximal effect
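Signal is fluorescence polarization, reporting how far test compounds block the interaction of VDR with the SRC2-3 coregulator peptide after a 2 h room-temperature incubation.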
USP1 inh: inhibitors of human USP1/UAF1 deubiquitinase. recombinant USP1/UAF1, Ub-Rhodamine cleavage fluorescence. Potency, µM (top dose mostly 57.1 µM), for inactives: top-dose activity change, negative = inhibition, hits mostly inhibitors. hit rate 0.23% among 390,000; also: potency is read from the fitted curve at half-maximal effect; nearly all actives have a fitted effect of over 60% in size
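USP1/UAF1 complex (1 nM) preincubated 15 min at room temperature with compound, then Ub-Rho substrate (150 nM final) added. Kinetic fluorescence at 480/540 nm over 6 reads at 60 s intervals; 50 mM HEPES pH 7.8, 0.5 mM EDTA, 0.1 mg/ml BSA, 1 mM TCEP, 0.01% Tween-20.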
PLK1 PBD block: inhibitors of human PLK1 polo-box domain binding | P53350 | hit rate 2.8% among 360,000 | Plk1 PBD binding of FITC phosphopeptide, fluorescence polarization | AID 720504 | Potency, µM, for inactives: max response, negative = inhibition, most hits filed as inhibitors; also: potency is read from the fitted curve at half-maximal effect; series mostly up to about 57 µM; nearly all actives have a fitted effect of over 65% in size
USP2a inh: blocks human ubiquitin-specific protease USP2a; USP2 core, Ub-CHOP2 coupled fluorogenic reporter, 485/531; Potency, µM (top dose mostly 38.3 µM), inactives show at the top dose activity change, negative = inhibition, hits mostly inhibitors; hit rate 0.01% among 330,000;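 also: potency is read from the fitted curve at half-maximal effect; plate controls were DMSO wells for no effect and full inhibition by NEM control for full effect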
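Cell-free coupled assay: 10nM USP2 core preincubated 30min RT with compound in Tris-HCl pH 8.0/CaCl2/CHAPS buffer, then 25nM Ub-CHOP2 and 25nM reporter substrate; fluorescence (Ex 485/Em 531) read after 60min RT, normalized to NEM inhibition, concentration-response curves fitted.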
FBPA coupling cs: counter-screen for Giardia aldolase inhibitors: coupling enzyme system; coupling enzyme system counterscreen, AmpLite Red fluorescence; activity change, negative = inhibition, % at 58.2 µM, hits read low; hit rate 0.67% among 290,000; in the data active = activity change below about -30%
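Counterscreen of the coupled detection system alone, without aldolase: glyceraldehyde-3-phosphate coupling enzymes plus AmpLite Red readout. Compounds at 57.5 uM final, 10 min RT preincubation, 20 min RT reaction, fluorescence 525/598 nm.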
GALK inh: galactokinase (human) inhibition. hit rate 0.007% among 270,000. P51570. Potency, µM (top dose mostly 57.5 µM), inactives show at the highest dose activity change, negative = inhibition, usual class: inhibitors. Purified GALK, Kinase-Glo residual ATP luminescence; also: potency is read from the fitted curve at half-maximal effect
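Luminescence from leftover ATP (Ultra-Glo luciferase/luciferin) served as read-out after a 1 h room-temperature reaction of 5 nM GALK with 35 uM ATP and 100 uM galactose.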
Active calls of the source: *; ? = inconclusive; · = no result shown. Compounds with a hit are over-represented: about 3.2% of the library has one in this group of screens. Unless noted, calls follow the shape of the dose curve; as a rule, active = well fitted curve in the direction sought with a large enough effect; inconclusive = small, poorly fitted or top-dose-only effect, or another doubt; inactive = no such curve, though single readings can be large; an effect the other way counts as inactive or inconclusive. Unless noted, % is scaled to controls: 0 for no effect and ±100 for the full control effect.

SMILES	VDR inhibitor	USP1 inh	PLK1 PBD block	USP2a inh	FBPA coupling cs	GALK inh
O=C1C(NS(=O)(=O)c2cccs2)=C(N2CCOCC2)C(=O)c2ccccc21	-4%	-21%	-9%	2%	-24	-1%
COc1ccc(S(=O)(=O)n2c([N+](=O)[O-])cnc2C)c(C)c1C	-5%	-13%	-4%	-1%	7	5%
COc1ccccc1N(CC(=O)Nc1cc(C)on1)S(=O)(=O)c1cccc(C(F)(F)F)c1	5%	-25%	3%	2%	·	·
O=C(O)c1ccc(COc2ccccc2/C=C2\NC(=O)N(Cc3ccccc3F)C2=O)cc1	-13%	-15%	27µM*	4%	1	-4%
N#C[C@@H]1[C@@H]2C(=O)N(c3ccc4c(c3)OCCO4)C(=O)[C@@H]2C2c3ccccc3C=CN21 (stereo partly specified)	·	·	·	7%	-34*	-4%
O=C1OC(c2ccccc2)(c2cc(Br)c(O)c(Br)c2)c2ccccc21 (stereo unspecified)	-18%	-10%	24µM*	·	·	·
Cc1ccc2c(c1)N(CC(=O)Nc1ccccc1F)C(=O)CO2	7%	-24%	2%	-1%	0	3%
CCN1C(=O)/C(=C\c2cccc(OC(=O)c3ccco3)c2)SC1=S	-11%	-20%	-17%	2%	-38*	0%
COc1cc(C(=O)OCC(=O)c2cc(C)n(C)c2C)cc(OC)c1OC	?	-6%	17µM*	0%	5	0%
CCOC(=O)c1sc2nc(N3CCOCC3)c3c(c2c1N)CCC3	-10%	?	-3%	-4%	-4	5%
COc1ccccc1-c1c(C)nn2c(N3CCN(c4ccccc4)CC3)cc(C)nc12	-5%	-15%	·	·	·	·
Nc1cc(Cl)ccc1N1CCCCC1	10%	-12%	-2%	1%	0	-1%
CC(C)CC1C(=O)N(Cc2cn(Cc3ccco3)nn2)CCS(=O)(=O)N1Cc1ccc(-c2cccc(CO)c2)cc1 (stereo unspecified)	·	-27%	-11%	·	·	·
COc1ccc(NC(=O)CSc2nnc(C3CCCCC3)o2)c(OC)c1	2%	-6%	-3%	3%	-8	·
Cc1ccccc1S(=O)(=O)NC(=O)C1(C)CCN1C(=O)c1cccc(F)c1 (stereo unspecified)	·	·	-6%	·	·	·
O=S(=O)(Nc1ccccc1F)c1cccc(NC(=S)NCCN2CCOCC2)c1	35µM*	-29%	0.95µM*	-1%	·	·
OCc1ccccc1N=c1ssnc1Cl	·	·	·	2%	3	0%
N#Cc1sc2nc(-c3ccccc3)cc(-c3ccco3)c2c1N	?	4µM*	?	0%	-21	-5%
N#CCCCN1C(=O)C(=C(C#N)C#N)c2ccccc21	?	-7%	5.3µM*	2%	-35*	-1%
CN(CC(=O)Nc1c(Cl)cccc1Cl)C(=O)Cc1ccc2c(c1)CCC2	?	-11%	15µM*	2%	·	·
CC1=C/C(=N\OS(=O)(=O)c2ccccc2)C(C)=CC1=O	-17%	-9%	-13%	-5%	-88*	1%
Cc1noc(C)c1COC(=O)/C=C/c1ccc(Cl)cc1	?	-12%	12µM*	0%	1	10%
CCOc1ccccc1NC(=S)N(CCCN1CCOCC1)Cc1cn(C)c2ccccc12	-2%	-4%	-16%	5%	1	2%
O=C(Cn1cc2c(n1)CCCC2)Nc1ccccc1Cl	-17%	-13%	24µM*	0%	0	-2%
COCCNC(=O)/C(C#N)=C/c1cccc(/C=C(\C#N)C(=O)NCCOC)c1	35µM*	-16%	?	1%	1	0%
CCCCOc1ccc(Cc2n[nH]c(=S)n2N)cc1	50µM*	-17%	3.8µM*	-7%	3	0%
O=C(NNC(=O)c1ccc(O)cc1O)c1ccc(-c2ccccc2)cc1	1%	-23%	0%	2%	0	-5%

Bioassay records deposited in PubChem BioAssay by National Center for Advancing Translational Sciences (NCATS).
